This is an account of results in PubChem BioAssay (EPA / NIEHS).

One may read the AC50 as the concentration giving half of the maximal activity seen.

Active and inactive are the calls of the source. The calls were made as follows: active = hit-call score of the fitted dose curve at least 0.9, where 1 is the maximum; inactive = score below 0.9.

Read-out in assay [1]: Tissue Factor, F3 (gene 2152)
As to the kind of experiment: BSK_CASM3C_TissueFactor: BioMAP Diversity Plus: CASM3C Assay for Tissue Factor Biomarker Activity (AID 2283052).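 Also: cell surface tissue factor protein level read by ELISA.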 The conditions noted are these: primary human coronary artery smooth muscle cells; actives raise or lower the signal.

Read-out in assay [2]: Interferon-gamma inducible Protein 10 (IP10), CXCL10 (gene 3627)
The assay is described as follows: BSK_hDFCGF_IP10: BioMAP Diversity Plus: hDFCGF Assay for Interferon-gamma inducible Protein 10 (IP10) Biomarker Activity (AID 2283053). The conditions noted are these: primary human foreskin fibroblasts; actives raise or lower the signal. The essentials: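 Primary human foreskin fibroblasts exposed to chemicals for 24 h. IP-10 measured by ELISA; changes fitted bidirectionally against DMSO baseline.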

Read-out in assay [3]: Urokinase-type plasminogen activator receptor (uPAR), PLAUR (gene 5329)
As to the kind of experiment: BSK_CASM3C_uPAR: BioMAP Diversity Plus: CASM3C Assay for Urokinase-type plasminogen activator receptor (uPAR) Biomarker Activity (AID 2283054).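 Also: cell-surface uPAR protein level quantified by ELISA.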 The conditions noted are these: primary human coronary artery smooth muscle cells; actives raise or lower the signal.

Read-out in assay [4]: Vascular cell adhesion molecule 1 (VCAM1), VCAM1 (gene 7412)
The assay is described as follows: BSK_CASM3C_VCAM1: BioMAP Diversity Plus: CASM3C Assay for Vascular cell adhesion molecule 1 (VCAM1) Biomarker Activity (AID 2283055).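 Also: VCAM-1 protein level quantified by ELISA on the cells.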 The conditions noted are these: primary human coronary artery smooth muscle cells; actives raise or lower the signal.

Read-out in assay [5]: Collagen III, COL3A1 (gene 1281)
As to the kind of experiment: BSK_hDFCGF_CollagenIII: BioMAP Diversity Plus: hDFCGF Assay for Collagen III Biomarker Activity (AID 2283056). The conditions noted are these: primary human foreskin fibroblasts; actives raise or lower the signal. The essentials: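 Cells: human foreskin fibroblasts, primary. Dosing followed by 24 h incubation, then ELISA for collagen III. Both increases and decreases scored relative to DMSO.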

Read-out in assay [6]: Interleukin-8 (IL8), CXCL8 (gene 3576)
As to the kind of experiment: BSK_hDFCGF_IL8: BioMAP Diversity Plus: hDFCGF Assay for Interleukin-8 (IL8) Biomarker Activity (AID 2283058). The conditions noted are these: primary human foreskin fibroblasts; actives raise or lower the signal. The essentials:
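IL-8 levels from compound-treated primary human fibroblasts were read by ELISA at 24 h, with DMSO serving as baseline for bidirectional fitting.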

A short description of assay [7]: BSK_hDFCGF_Proliferation: Cell Proliferation Assessment in the BioMAP Diversity Plus: hDFCGF Assay (AID 2283059).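 Also: curves fitted for both rise and fall of signal versus DMSO baseline.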 The conditions noted are these: primary human foreskin fibroblasts. The essentials:
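This proliferation readout used SRB total-protein staining of human foreskin fibroblasts […], normalized to DMSO with bidirectional curve fitting.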

Read-out in assay [8]: Macrophage colony-stimulating factor (MCSF), CSF1 (gene 1435)
As to the kind of experiment: BSK_hDFCGF_MCSF: BioMAP Diversity Plus: hDFCGF Assay for Macrophage colony-stimulating factor (MCSF) Biomarker Activity (AID 2283060). The conditions noted are these: primary human foreskin fibroblasts; actives raise or lower the signal. The essentials:
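M-CSF levels, determined by ELISA, are taken at 24 h after dosing human skin fibroblasts. Responses in either direction are fitted with DMSO serving as the baseline.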

Assay [9] is described as follows: BSK_hDFCGF_SRB: Viability Assessment in the BioMAP Diversity Plus: hDFCGF Assay (AID 2283061).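 Also: cells exposed to compound for 24 h before the read.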 The conditions noted are these: primary human foreskin fibroblasts. The essentials:
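Cells were dosed with test chemical, cultured 24 h, fixed with 10% TCA, then stained with 0.1% SRB and read at 560 nm. The fibroblasts were human foreskin primary cells, and DMSO served as baseline.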

Read-out in assay [10]: TIMP metallopeptidase inhibitor 1 (TIMP1), TIMP1 (gene 7076)
As to the kind of experiment: BSK_hDFCGF_TIMP1: BioMAP Diversity Plus: hDFCGF Assay for TIMP metallopeptidase inhibitor 1 (TIMP1) Biomarker Activity (AID 2283062). The conditions noted are these: primary human foreskin fibroblasts; actives raise or lower the signal. The essentials:
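Fibroblasts from human foreskin are treated with test chemical and harvested at 24 h. TIMP-1 is quantified by ELISA, and gain or loss of signal is scored against DMSO.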

Read-out in assay [11]: Monokine induced gamma interferon (MIG), CXCL9 (gene 4283)
The assay is described as follows: BSK_hDFCGF_MIG: BioMAP Diversity Plus: hDFCGF Assay for Monokine induced gamma interferon (MIG) Biomarker Activity (AID 2283063). The conditions noted are these: primary human foreskin fibroblasts; actives raise or lower the signal. The essentials: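 MIG signal, determined by ELISA, reflects 24 h chemical exposure of human skin primary fibroblasts. DMSO serves as negative control and baseline.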

Read-out in assay [12]: Matrix Metallopeptidase 1 (MMP1), MMP1 (gene 4312)
As to the kind of experiment: BSK_hDFCGF_MMP1: BioMAP Diversity Plus: hDFCGF Assay for Matrix Metallopeptidase 1 (MMP1) Biomarker Activity (AID 2283064). The conditions noted are these: primary human foreskin fibroblasts; actives raise or lower the signal. The essentials:
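Primary human foreskin fibroblasts exposed to chemicals for 24 h; MMP1 measured by ELISA. Cytotoxicity tracked by SRB staining in parallel cultures; bidirectional fit relative to DMSO.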

Read-out in assay [13]: Vascular cell adhesion molecule 1 (VCAM1), VCAM1 (gene 7412)
As to the kind of experiment: BSK_hDFCGF_VCAM1: BioMAP Diversity Plus: hDFCGF Assay for Vascular cell adhesion molecule 1 (VCAM1) Biomarker Activity (AID 2283065). The conditions noted are these: primary human foreskin fibroblasts; actives raise or lower the signal. The essentials: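 Cells are dosed, cultured for 24 h, then VCAM-1 is quantified by ELISA; signal increases and decreases are both fitted relative to DMSO.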

Read-out in assay [14]: Plasminogen activator inhibitor-1 (PAI1), SERPINE1 (gene 5054)
The assay is described as follows: BSK_hDFCGF_PAI1: BioMAP Diversity Plus: hDFCGF Assay for Plasminogen activator inhibitor-1 (PAI1) Biomarker Activity (AID 2283066). The conditions noted are these: primary human foreskin fibroblasts; actives raise or lower the signal. The essentials: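 Human foreskin fibroblast primary cells, 24 h chemical exposure; PAI-1 measured by ELISA. Bidirectional fitting relative to DMSO; parallel cultures stained with SRB for total protein to flag overt cytotoxicity.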

Read-out in assay [15]: Intercellular Adhesion Molecule 1 (ICAM1), ICAM1 (gene 3383)
As to the kind of experiment: BSK_KF3CT_ICAM1: BioMAP Diversity Plus: KF3CT Assay for Intercellular Adhesion Molecule 1 (ICAM1) Biomarker Activity (AID 2283067). The conditions noted are these: primary human keratinocytes with fibroblasts; actives raise or lower the signal. The essentials: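 Dose the keratinocyte/fibroblast co-culture, wait 24 h, measure ICAM-1 by ELISA, then fit increases or decreases against DMSO. Cytotoxicity is checked in parallel cultures by SRB total-protein staining.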

Read-out in assay [16]: Interferon-gamma inducible Protein 10 (IP10), CXCL10 (gene 3627)
As to the kind of experiment: BSK_KF3CT_IP10: BioMAP Diversity Plus: KF3CT Assay for Interferon-gamma inducible Protein 10 (IP10) Biomarker Activity (AID 2283068). The conditions noted are these: primary human keratinocytes with fibroblasts; actives raise or lower the signal. The essentials:
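Signal is secreted/surface IP-10 by ELISA in a human primary skin co-culture of keratinocytes and foreskin fibroblasts, taken 24 h post-dosing; DMSO served as negative control.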

The nature of assay [17]: BSK_KF3CT_SRB: Viability Assessment in the BioMAP Diversity Plus: KF3CT Assay (AID 2283069).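 Also: total protein by sulforhodamine B staining as a cytotoxicity measure; fitted for both signal gain and loss against DMSO baseline.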 The conditions noted are these: primary human keratinocytes with fibroblasts. The essentials:
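Human keratinocyte and foreskin fibroblast co-culture exposed to chemical for 24 h. Total protein measured in parallel cultures by 0.1% sulforhodamine B staining after 10% TCA fixation, read at 560 nm; bidirectional fit relative to DMSO.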

Read-out in assay [18]: Interleukin-1 alpha (IL1a), IL1A (gene 3552)
The assay is described as follows: BSK_KF3CT_IL1a: BioMAP Diversity Plus: KF3CT Assay for Interleukin-1 alpha (IL1a) Biomarker Activity (AID 2283070). The conditions noted are these: primary human keratinocytes with fibroblasts; actives raise or lower the signal. The essentials:
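Primary human keratinocyte plus foreskin fibroblast co-culture, dosed and measured at 24 h in 96-well plates. IL-1a level quantified by ELISA; bidirectional fit relative to DMSO.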

Read-out in assay [19]: TIMP metallopeptidase inhibitor 2 (TIMP2), TIMP2 (gene 7077)
The assay is described as follows: BSK_KF3CT_TIMP2: BioMAP Diversity Plus: KF3CT Assay for TIMP metallopeptidase inhibitor 2 (TIMP2) Biomarker Activity (AID 2283071). The conditions noted are these: primary human keratinocytes with fibroblasts; actives raise or lower the signal. The essentials:
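Co-culture of human primary keratinocytes and foreskin fibroblasts, measured 24 h after chemical dosing. TIMP-2 quantified by ELISA and fitted in both directions relative to DMSO. Cytotoxicity checked in parallel cultures by SRB total-protein staining.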

`NCC1(Cc2noc(=O)[nH]2)CCCCC1`: the outcome in assay [1], in assay [2], in assay [3], in assay [4], in [5] and in assay [6] was inactive. Moreover, the result in [7], in [8], in assay [9], in assay [10], in assay [11] and in assay [12] was inactive. Besides, the outcome in assay [13], in assay [14], in assay [15], in [16], in assay [17] and in assay [18] was inactive. Moreover, the outcome in [19] was inactive.

Consider `O=C(OCCCCCOC(=O)c1ccccc1)c1ccccc1`, for which the result in assay [1], in [2], in [3], in assay [4], in assay [5] and in assay [6] was inactive. The result in [7], in [8], in assay [9], in assay [10], in [11] and in [12] was inactive. The result in [13], in assay [14], in [15], in assay [16], in assay [17] and in [18] was inactive. For the same compound, the outcome in assay [19] was inactive.

As to `CC1(C)CC(N=C=O)CC(C)(CN=C=O)C1` (stereo not drawn), the outcome in assay [1], in [2], in assay [3], in assay [4], in assay [5] and in [6] was inactive. The result in assay [7], in assay [8], in [9], in assay [10], in assay [11] and in assay [12] was inactive. Moreover, the outcome in [13], in [14], in [15], in [16], in assay [17] and in [18] was inactive. The result in assay [19] was inactive.

As to `CC(=O)OC/C=C(\C)CCC=C(C)C`, the outcome in assay [1], in assay [2], in [3], in [4], in assay [5] and in assay [6] was inactive. Also, the result in [8], in [9], in assay [10], in [11], in [12] and in [13] was inactive. The outcome in assay [14], in assay [15], in assay [16], in assay [17] and in assay [18] was inactive.

`CN1CCN(Cc2cc(-c3ccc4[nH]c(=O)oc4c3)co2)[C@@H](c2ccc(F)cc2)C1`: the result in [1], in [2], in assay [3], in assay [4], in assay [5] and in [6] was inactive. The result in assay [10], in assay [11], in assay [12], in [13], in [15] and in [16] was inactive. Besides, the outcome in assay [17], in [18] and in assay [19] was inactive. Besides, the AC50 in [8] was 8.77 µM (active); in assay [9], 17.6 µM (active); in assay [14], 11.8 µM (active).

Regarding `FC(F)(F)C(F)(F)C(F)(F)C(F)(F)C(F)(F)C(F)(F)CCI`, the result in assay [1], in [2], in assay [3], in assay [4], in assay [5] and in [6] was inactive. Besides, the outcome in assay [7], in [8], in assay [9], in [10], in assay [11] and in assay [12] was inactive. Further, the result in [13], in assay [14], in [15], in [16], in assay [17] and in assay [18] was inactive. Moreover, in assay [19], the result was inactive.

As for `CNCc1cc(F)ccc1Oc1ccc(Cl)c(Cl)c1`, the outcome in [1], in assay [2], in [3], in assay [4], in [5] and in [6] was inactive. Besides, the outcome in assay [8], in assay [9], in assay [10], in assay [11], in assay [12] and in assay [13] was inactive. The outcome in assay [14], in assay [15], in [16], in assay [17] and in [18] was inactive.
